The values below come from PMC5540273 (PLoS ONE, 2017).

The structures appear in SMILES notation.

Experiment [1] relates to CSNK1G1.
The subject of experiment [2] is CSNK1G3.
Experiment [3] relates to CSF1R.
The subject of experiment [4] is DAPK1.
The subject of experiment [5] is CLK4.
In experiment [6] the test system is CSNK1A1.
Experiment [7] deals with CSNK1D.
Experiment [8] concerns CSNK1E.
The test system of experiment [9] is DAPK2.
Experiment [10] relates to T1, DCAMKL2.
T1 construct: gene DCLK2
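Note: kd values determined as follow-up on hits from a single-replicate KINOMEscan panel screen.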

On to `COc1cccc(C2=C(Nc3cc(Cl)c(O)c(Cl)c3)C(=O)NC2=O)c1` [SB-390767], for which the dissociation constant (Kd) in experiment [1] was > 10000 nM.

For `O=C1NC(=O)C(c2ccc(Cl)cc2)=C1Nc1cccc(Cl)c1` [SB-317651], the Kd in [2] was > 10000 nM.

Regarding `Cc1ccc(NC(=O)Nc2ccccc2F)cc1-c1ccc(C(=O)Nc2ccncc2)cc1` [GSK1398477], the Kd in experiment [3] was 2600 nM.

With `Cc1ccc(NC(=O)Nc2ccccc2)cc1-c1ccc(C(=O)Nc2ccncc2)cc1` [GSK1398471], the equilibrium dissociation constant (Kd) in [3] turned out to be 3300 nM.

Consider `Cn1cnc2c(N)ncnc21` [SKF-97623], for which the Kd in experiment [4] is > 10000 nM.

Consider `COc1ccc(CSc2nnc(-c3ccc4c(c3)CCO4)o2)cc1`, for which the equilibrium dissociation constant (Kd) in experiment [5] came to 1300 nM.

In experiment [3], `Cc1ccc(NC(=O)c2ccc(Cl)cc2)cc1-c1ccc(C(=O)Nc2ccncc2)cc1` [GSK1398467] showed a dissociation constant Kd of 880 nM.

`Nc1nccc(-c2c(-c3ccc(F)cc3)ncn2C2CCN(Cc3ccccc3)CC2)n1` [SB-219980]: the Kd is 41 nM in experiment [6], 7.5 nM in [7] and 24 nM in experiment [8].

For `Fc1ccc(-c2nc3n(c2-c2ccncc2)CCS3)cc1` [GI98581], the Kd in [6] worked out at 260 nM; in experiment [7], 83 nM; in [8], 180 nM.

`Cc1cccc2c(-c3ccncn3)c(-c3ccc(F)cc3)nn12` [GW515532]: the dissociation constant (Kd) was 1200 nM in experiment [7], 3400 nM in experiment [8] and > 10000 nM in experiment [2].

Turning to `COC(=O)C(NC(=O)NC1CCN(c2ccnc(Nc3ccc(F)cc3)n2)C1)c1ccccc1` (stereo not shown) [GSK1379712], the Kd in [7] is > 10000 nM.

As to `CNCc1ccc2nc(NC(=O)c3ccc(C(C)(C)C)cc3)cn2c1`, the dissociation constant Kd in experiment [2] was > 10000 nM.

With `NS(=O)(=O)c1cccc(N/C=C2\C(=O)Nc3ccc(S(=O)(=O)Cc4c(Cl)cccc4Cl)cc32)c1` [GSK398099], the Kd in experiment [4] was > 10000 nM.

Compound `Cc1ccc(NC(=O)Nc2ccc(Cl)cc2)cc1-c1ccc(C(=O)Nc2ccncc2)cc1` [GSK1398472] showed a dissociation constant (Kd) in experiment [3] of 6700 nM.

As for `COc1cccc(NC(=O)Nc2ccc(C)c(-c3ccc(C(=O)Nc4ccncc4)cc3)c2)c1` [GSK1398474], the Kd in experiment [3] was found to be 3300 nM.

`CCCCc1nn2ncccc2c1-c1ccnc(NC2CC2)n1` [GW684374]: the equilibrium dissociation constant (Kd) is 480 nM in experiment [7] and 2900 nM in experiment [8].

As to `Cc1nccc(-c2c(-c3ccc(F)cc3)ncn2CCCN2CCOCC2)n1.Cl` [SB-282975], the figures for the Kd in experiment [7], in experiment [8] and in [9] were 75 nM, 460 nM and > 10000 nM, respectively.

`Fc1ccc(-c2nc[nH]c2-c2ccncc2)cc1` [SB-217360]: the figures for the Kd in experiment [6], in experiment [7] and in [8] were 87 nM, 41 nM and 140 nM, respectively.

With `COc1ccc(CSc2nnc(-c3ccc4nccn4c3)o2)cc1C(F)(F)F`, in experiment [5], the Kd turned out to be 130 nM.

As to `CC(=O)c1c(C)c2cnc(Nc3ccc(N4CCNCC4)cn3)nc2n(C2CCCC2)c1=O`, the Kd in experiment [8] was > 10000 nM.

Turning to `CC(=O)c1c(C)c2cnc(Nc3ccn(C)n3)nc2n(C2CCCC2)c1=O`, in experiment [10], the Kd was > 10000 nM.

On to `COc1ccc(CSc2nnc(-c3ccc4ncsc4c3)o2)cc1C(F)(F)F`, for which the Kd in [5] was determined as 1100 nM.

In experiment [5], `CNc1cc(-c2ccc3c(N)n[nH]c3c2)nc(N)n1` [GSK2224810] showed a dissociation constant (Kd) of 140 nM.

Turning to `c1ccc(-c2ccnc3[nH]ccc23)cc1` [SB-693578], in [1], the equilibrium dissociation constant (Kd) is > 10000 nM.

Consider `Fc1ccc(-c2nn3cccc(F)c3c2-c2ccncc2)cc1` [GW475620], for which the Kd in experiment [7] stood at 77 nM; in [8] it was 220 nM.

As usually defined, the Kd is the concentration at which binding is half-saturated. Higher therefore signals lower affinity.
